# Data taken from the supplement of paper PMC4466140.
# Columns and labels:
# Assay in all cases: SPOT peptide array binding signal intensity (averaged, normalized) (arbitrary units (background-subtracted, floor 0; scale differs between SH3 domains)); higher = stronger binding of the SH3 domain to the peptide
# AgAbp1 = biological target: AgAbp1
# Summary of the method: (§1)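 The binding signal is the normalized, background-subtracted spot intensity averaged over replicates; its arbitrary units differ between domains. It was obtained by incubating 10 μg/ml GST-fused SH3 domains from four yeast species overnight at 4°C in TBS-based blocking buffer on cellulose membranes with synthetic 15-mer peptides, cysteines replaced by serines, then detecting with anti-GST antibody, HRP anti-mouse secondary and luminol.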
# AgBbc1 = biological target: AgBbc1
# Summary of the method: as §1
# AgBem1-D1 = biological target: AgBem1-D1
# Summary of the method: as §1
# AgBzz1-D1 = biological target: AgBzz1-D1
# Summary of the method: as §1
# AgBzz1-D2 = biological target: AgBzz1-D2
# Summary of the method: as §1
# AgCyk3 = biological target: AgCyk3
# Summary of the method: as §1
# AgFus1 = biological target: AgFus1
# Summary of the method: as §1
# AgHof1 = biological target: AgHof1
# Summary of the method: as §1
# AgHse1 = biological target: AgHse1
# Summary of the method: as §1
# AgLsb1 = biological target: AgLsb1
# Summary of the method: as §1
# AgLsb4 = biological target: AgLsb4
# Summary of the method: as §1
# AgMyo5 = biological target: AgMyo5
# Summary of the method: as §1
# AgNbp2 = biological target: AgNbp2
# Summary of the method: as §1
# AgRvs167 = biological target: AgRvs167
# Summary of the method: as §1
# AgSho1 = biological target: AgSho1
# Summary of the method: as §1
# AgSla1-D1-D2 = biological target: AgSla1-D1-D2
# Summary of the method: as §1
# AgSla1-D3 = biological target: AgSla1-D3
# Summary of the method: as §1
# CaAbp1-D1 = biological target: CaAbp1-D1
# Summary of the method: as §1
# CaAbp1-D2 = biological target: CaAbp1-D2
# Summary of the method: as §1
# CaBbc1 = biological target: CaBbc1
# Summary of the method: as §1
# CaBem1-D1 = biological target: CaBem1-D1
# Summary of the method: as §1
# CaBzz1-D1 = biological target: CaBzz1-D1
# Summary of the method: as §1
# CaBzz1-D2 = biological target: CaBzz1-D2
# Summary of the method: as §1
# CaCyk3 = biological target: CaCyk3
# Summary of the method: as §1
# CaFus1 = biological target: CaFus1
# Summary of the method: as §1
# CaHof1 = biological target: CaHof1
# Summary of the method: as §1
# CaHse1 = biological target: CaHse1
# Summary of the method: as §1
# CaLsb1 = biological target: CaLsb1
# Summary of the method: as §1
# CaLsb4 = biological target: CaLsb4
# Summary of the method: as §1
# CaMyo5 = biological target: CaMyo5
# Summary of the method: as §1
# CaNbp2 = biological target: CaNbp2
# Summary of the method: as §1
# CaRvs167 = biological target: CaRvs167
# Summary of the method: as §1
# CaRvs167-3 = biological target: CaRvs167-3
# Summary of the method: as §1
# CaSho1 = biological target: CaSho1
# Summary of the method: as §1
# CaSla1-D1-D2 = biological target: CaSla1-D1-D2
# Summary of the method: as §1
# CaSla1-D3 = biological target: CaSla1-D3
# Summary of the method: as §1
# ScAbp1 = biological target: ScAbp1
# Summary of the method: as §1
# ScBbc1 = biological target: ScBbc1
# Summary of the method: as §1
# ScBem1-D1 = biological target: ScBem1-D1
# Summary of the method: as §1
# ScBzz1-D1 = biological target: ScBzz1-D1
# Summary of the method: as §1
# ScBzz1-D2 = biological target: ScBzz1-D2
# Summary of the method: as §1
# ScCyk3 = biological target: ScCyk3
# Summary of the method: as §1
# ScFus1 = biological target: ScFus1
# Summary of the method: as §1
# ScHof1 = biological target: ScHof1
# Summary of the method: as §1
# ScHse1 = biological target: ScHse1
# Summary of the method: as §1
# ScLsb1 = biological target: ScLsb1
# Summary of the method: as §1
# ScLsb2 = biological target: ScLsb2
# Summary of the method: as §1
# ScLsb3 = biological target: ScLsb3
# Summary of the method: as §1
# ScLsb4 = biological target: ScLsb4
# Summary of the method: as §1
# ScMyo3 = biological target: ScMyo3
# Summary of the method: as §1
# ScMyo5 = biological target: ScMyo5
# Summary of the method: as §1
# ScNbp2 = biological target: ScNbp2
# Summary of the method: as §1
# ScPex13 = biological target: ScPex13
# Summary of the method: as §1
# ScRvs167 = biological target: ScRvs167
# Summary of the method: as §1
# ScSho1 = biological target: ScSho1
# Summary of the method: as §1
# ScSla1-D1-D2 = biological target: ScSla1-D1-D2
# Summary of the method: as §1
# ScSla1-D3 = biological target: ScSla1-D3
# Summary of the method: as §1
# SpAbp1-D1 = biological target: SpAbp1-D1
# Summary of the method: as §1
# SpBbc1 = biological target: SpBbc1
# Summary of the method: as §1
# SpBzz1-D1 = biological target: SpBzz1-D1
# Summary of the method: as §1
# SpBzz1-D2 = biological target: SpBzz1-D2
# Summary of the method: as §1
# SpCyk3 = biological target: SpCyk3
# Summary of the method: as §1
# SpHof1 = biological target: SpHof1
# Summary of the method: as §1
# SpHof1-2 = biological target: SpHof1-2
# Summary of the method: as §1
# SpHof1-3 = biological target: SpHof1-3
# Summary of the method: as §1
# SpHse1 = biological target: SpHse1
# Summary of the method: as §1
# SpLsb1 = biological target: SpLsb1
# Summary of the method: as §1
# SpLsb4 = biological target: SpLsb4
# Summary of the method: as §1
# SpMyo1 = biological target: SpMyo1
# Summary of the method: as §1
# SpNbp2 = biological target: SpNbp2
# Summary of the method: as §1
# SpPex13 = biological target: SpPex13
# Summary of the method: as §1
# SpRvs167 = biological target: SpRvs167
# Summary of the method: as §1
# SpSla1-D1-D2 = biological target: SpSla1-D1-D2
# Summary of the method: as §1
# SpSla1-D3 = biological target: SpSla1-D3
# Summary of the method: as §1
binder,measurement,setting,value
LEFRAILFIPKRAPF,SPOT peptide array binding signal intensity,AgAbp1,9
same,SPOT peptide array binding signal intensity,AgBbc1,11.8
same,SPOT peptide array binding signal intensity,AgBem1-D1,198
same,SPOT peptide array binding signal intensity,AgBzz1-D1,30.5
same,SPOT peptide array binding signal intensity,AgBzz1-D2,37
same,SPOT peptide array binding signal intensity,AgCyk3,4
same,SPOT peptide array binding signal intensity,AgFus1,2310
same,SPOT peptide array binding signal intensity,AgHof1,52.8
same,SPOT peptide array binding signal intensity,AgHse1,654
same,SPOT peptide array binding signal intensity,AgLsb1,1.5
same,SPOT peptide array binding signal intensity,AgLsb4,989
same,SPOT peptide array binding signal intensity,AgMyo5,≤ 0
same,SPOT peptide array binding signal intensity,AgNbp2,558
same,SPOT peptide array binding signal intensity,AgRvs167,8.17
same,SPOT peptide array binding signal intensity,AgSho1,850
same,SPOT peptide array binding signal intensity,AgSla1-D1-D2,14
same,SPOT peptide array binding signal intensity,AgSla1-D3,4.25
same,SPOT peptide array binding signal intensity,CaAbp1-D1,56
same,SPOT peptide array binding signal intensity,CaAbp1-D2,58
same,SPOT peptide array binding signal intensity,CaBbc1,68
same,SPOT peptide array binding signal intensity,CaBem1-D1,5
same,SPOT peptide array binding signal intensity,CaBzz1-D1,212
same,SPOT peptide array binding signal intensity,CaBzz1-D2,109
same,SPOT peptide array binding signal intensity,CaCyk3,16.5
same,SPOT peptide array binding signal intensity,CaFus1,5550
same,SPOT peptide array binding signal intensity,CaHof1,6
same,SPOT peptide array binding signal intensity,CaHse1,267
same,SPOT peptide array binding signal intensity,CaLsb1,19
same,SPOT peptide array binding signal intensity,CaLsb4,81
same,SPOT peptide array binding signal intensity,CaMyo5,13.2
same,SPOT peptide array binding signal intensity,CaNbp2,1090
same,SPOT peptide array binding signal intensity,CaRvs167,224
same,SPOT peptide array binding signal intensity,CaRvs167-3,268
same,SPOT peptide array binding signal intensity,CaSho1,2030
same,SPOT peptide array binding signal intensity,CaSla1-D1-D2,49
same,SPOT peptide array binding signal intensity,CaSla1-D3,249
same,SPOT peptide array binding signal intensity,ScAbp1,5
same,SPOT peptide array binding signal intensity,ScBbc1,0.25
same,SPOT peptide array binding signal intensity,ScBem1-D1,18
same,SPOT peptide array binding signal intensity,ScBzz1-D1,25.5
same,SPOT peptide array binding signal intensity,ScBzz1-D2,162
same,SPOT peptide array binding signal intensity,ScCyk3,35
same,SPOT peptide array binding signal intensity,ScFus1,3610
same,SPOT peptide array binding signal intensity,ScHof1,1
same,SPOT peptide array binding signal intensity,ScHse1,1790
same,SPOT peptide array binding signal intensity,ScLsb1,2
same,SPOT peptide array binding signal intensity,ScLsb2,≤ 0
same,SPOT peptide array binding signal intensity,ScLsb3,164
same,SPOT peptide array binding signal intensity,ScLsb4,11.5
same,SPOT peptide array binding signal intensity,ScMyo3,≤ 0
same,SPOT peptide array binding signal intensity,ScMyo5,4
same,SPOT peptide array binding signal intensity,ScNbp2,593
same,SPOT peptide array binding signal intensity,ScPex13,186
same,SPOT peptide array binding signal intensity,ScRvs167,29.2
same,SPOT peptide array binding signal intensity,ScSho1,3570
same,SPOT peptide array binding signal intensity,ScSla1-D1-D2,37.5
same,SPOT peptide array binding signal intensity,ScSla1-D3,94.5
same,SPOT peptide array binding signal intensity,SpAbp1-D1,30
same,SPOT peptide array binding signal intensity,SpBbc1,11.5
same,SPOT peptide array binding signal intensity,SpBzz1-D1,220
same,SPOT peptide array binding signal intensity,SpBzz1-D2,0.5
same,SPOT peptide array binding signal intensity,SpCyk3,10.5
same,SPOT peptide array binding signal intensity,SpHof1,61.5
same,SPOT peptide array binding signal intensity,SpHof1-2,29.5
same,SPOT peptide array binding signal intensity,SpHof1-3,418
same,SPOT peptide array binding signal intensity,SpHse1,1270
same,SPOT peptide array binding signal intensity,SpLsb1,≤ 0
same,SPOT peptide array binding signal intensity,SpLsb4,10
same,SPOT peptide array binding signal intensity,SpMyo1,11
same,SPOT peptide array binding signal intensity,SpNbp2,1170
same,SPOT peptide array binding signal intensity,SpPex13,127
same,SPOT peptide array binding signal intensity,SpRvs167,17.3
same,SPOT peptide array binding signal intensity,SpSla1-D1-D2,≤ 0
same,SPOT peptide array binding signal intensity,SpSla1-D3,66.5
